# ADAM17 inh = inhibits human ADAM17. 370,000 compounds, 0.83% hits. P78536. recombinant ADAM17, EDANS/DABCYL FRET peptide cleavage. AID 720648. inhibition, % at 6.95 µM;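 active = inhibition above the mean of compounds lying between control limits plus 3 SD, set per campaign, cut at about 8.5% in these data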;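 note: 0% = DMSO-only wells as the low control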
# Target sequence (P78536 215-824 limits assumed): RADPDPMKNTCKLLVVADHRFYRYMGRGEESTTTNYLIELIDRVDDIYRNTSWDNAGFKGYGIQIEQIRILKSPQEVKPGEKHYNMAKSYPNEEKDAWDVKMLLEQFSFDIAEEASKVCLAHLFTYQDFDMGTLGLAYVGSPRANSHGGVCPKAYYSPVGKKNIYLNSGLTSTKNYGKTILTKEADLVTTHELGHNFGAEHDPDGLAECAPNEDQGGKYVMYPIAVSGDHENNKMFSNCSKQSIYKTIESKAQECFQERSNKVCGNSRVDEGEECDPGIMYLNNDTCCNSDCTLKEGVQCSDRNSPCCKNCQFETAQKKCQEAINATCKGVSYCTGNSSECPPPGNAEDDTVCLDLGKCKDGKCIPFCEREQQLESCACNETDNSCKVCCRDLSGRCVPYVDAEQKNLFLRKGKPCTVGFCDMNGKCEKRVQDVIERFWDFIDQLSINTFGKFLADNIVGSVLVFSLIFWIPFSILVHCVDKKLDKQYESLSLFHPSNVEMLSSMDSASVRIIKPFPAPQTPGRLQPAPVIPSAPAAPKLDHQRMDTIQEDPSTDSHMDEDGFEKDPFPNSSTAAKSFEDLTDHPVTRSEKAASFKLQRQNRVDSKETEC
# KLK7 zymogen act = activators of human kallikrein-7 zymogen; activation, % at 7 µM; 370,000 compounds, 0.9% hits; purified proKLK7, EDANS-DABCYL substrate fluorescence; 100% is mature enzyme control, 0% vehicle; AID 652039; P49862;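 active = activation above the mean of all tested compounds plus 3 SD, computed per campaign excluding outliers beyond control limits, cut at about 13% in these data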
# ADAM10 inh = inhibitors of human ADAM10 | O14672 | recombinant ADAM10, EDANS/DABCYL FRET peptide cleavage, 3 h | inhibition, % at 7 µM | 370,000 compounds, 0.62% hits;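 active = inhibition above a per-campaign cutoff equal to the mean of compounds falling between control-based bounds plus 3 SD, cut at about 20% in these data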;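 note: 0% = DMSO wells while the 100% control is not disclosed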
# PLCb3 inh = inhibitors of human phospholipase C beta3; Purified PLC-beta3, fluorogenic substrate, fluorescence; inhibition, % at 12.2 µM; 370,000 compounds, 0.18% hits; AID 720704; in the data active = inhibition above about 11%;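 note: 0% = median of compound wells on plate and 100% = full blocker control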
# PLCg1 inh = blocks human PLC-gamma1 enzyme activity. purified PLC-gamma1, fluorogenic substrate, fluorescence. inhibition, % at 12.2 µM. 370,000 compounds, 0.84% hits. AID 720700
# PLCgamma1 ctr = inhibits human PLC-gamma1 in PLC-beta3 counter-screen; shares compounds with PLCg1 inh; purified PLC-gamma1, fluorogenic substrate, fluorescence; inhibition, % at 12.3 µM; 3,300 compounds, 3.1% hits; AID 743258
# PLCbeta3 conf = confirmation of human PLC-beta3 inhibitors | 3,300 compounds, 1% hits | purified PLC-beta3, fluorogenic substrate fluorescence | shares compounds with PLCg1 inh | inhibition, % at 12.3 µM; in the data active = inhibition above about 11%
# An asterisk follows results filed as active; x = no result shown. Sampled rows, rich in hits. Any-hit rate of the full collection: about 2.9%. Cut-off read from the data, not from the text of the source, unless noted: active = inhibition above about 9.5%; inactive = the rest.
SMILES,ADAM17 inh,KLK7 zymogen act,ADAM10 inh,PLCb3 inh,PLCg1 inh,PLCgamma1 ctr,PLCbeta3 conf
O=[N+]([O-])c1ccc(N=Nc2ccc(O)cc2O)cc1,4,0,6,4,7,x,x
CC(CNC(=O)c1cc(Cl)ccc1[N+](=O)[O-])NC(=O)c1cc(Cl)ccc1[N+](=O)[O-] (stereo unspecified),4,0,1,4,11*,-3,-1
COc1cc2c3c(c1)C1(C(=O)N3C(C)(C)C=C2C)C(C#N)=C(N)Oc2cc(O)ccc21 (stereo unspecified),2,0,15,1,0,x,x
Cn1c(SCc2ccccn2)nnc1-c1cnccn1,-2,-1,-3,-2,3,x,x
COc1cccc(CN2C(=O)N(C(C)C)C(N(O)C(=O)NC(C)C)C2(C)C)c1OC (stereo unspecified),4,0,2,15*,14*,4,5
CC(=O)NC12CC3CC(C1)CC(C(=O)N(C)Cc1cccc(Cl)c1Cl)(C3)C2,-2,0,10,-3,13*,-5,-2
O=c1[nH]n2c(=O)c3c([nH]c2c1N=Nc1cccc(Cl)c1)CCC3,8,0,20,7,10*,4,-1
O=c1c(O)cccc2cc(O)c(O)c(O)c12,-1,9,-1,5,46*,30*,1
COC(=O)CNC(c1ccccc1)c1cc(C)ccc1NC(=O)c1cccc(Cl)c1 (stereo unspecified),7,0,13,4,2,x,x
Cc1ccc([N+](=O)[O-])cc1S(=O)(=O)Nc1cccc(S(=O)(=O)NC2=NCCC2)c1,5,0,8,7,9.6*,-5,-3
O=C(C[n+]1ccccc1)N/N=C/c1ccco1,2,0,0,3,9.5*,5,2
COc1ccc(CC(=O)Nc2nc(-c3ccc(F)c(F)c3)cs2)cc1,6,0,7,-2,-3,x,x
COc1ccc(C(c2c(C)[nH]n(-c3ccccc3)c2=O)c2c(C)[nH]n(-c3ccccc3)c2=O)cc1OC,2,0,2,8,25*,1,0
Cc1nnc2sc(SCC(=O)N3CCCCC3)nn2c1=O,-3,0,6,-3,12*,-7,-1
Cc1cccc(C)c1-n1ncc(C(=O)NC2CCCC2)c1C1CCNCC1,3,0,-1,2,15*,0,6
Cc1ccc(S(=O)(=O)N2CCCc3ccccc32)cc1C,2,1,0,-5,1,x,x
CC1CCCCN1S(=O)(=O)c1ccc(N(C(=O)c2cnccn2)C(C(=O)NC2CCCCC2)c2cccs2)cc1 (stereo unspecified),5,1,8,3,12*,-7,-3
COc1cccc(/C=C/C(=O)OCCN2C(=O)c3ccccc3C2=O)c1,-5,4,-12,-15,-7,x,x
C=CC[C@@H](CC(=O)NCCO)C(=O)N[C@@H](COC(=O)[C@@H](CC=C)Cc1ccc(F)cc1)Cc1c[nH]c2ccccc12,3,0,7,-1,-2,x,x
CCN(CC(=O)Nc1ccc2c(c1)OCCO2)CC(=O)Nc1ccccc1C(F)(F)F,-2,-1,-5,-4,1,x,x
O=S(=O)(c1ccccc1)N1CCN(CCc2ccccc2)CC1,1,0,-1,-1,-1,x,x
Nc1ccc(Cc2ccc(N)c(C(=O)O)c2)cc1C(=O)O,-4,0,-9,-6,-10,x,x
Cc1ccc(CS(=O)Cc2ccc(C(=O)N3CCN(c4ccc(F)cc4)CC3)o2)cc1 (stereo unspecified),5,0,11,-9,12*,-9,-9
COc1ccc(OCC(=O)Nc2ccc3c(c2)nc(CCN2CCC(C)CC2)n3C)cc1,-11,0,-29,-9,-2,x,x
O=C(NCc1cccnc1)c1ccc(NC(=O)c2ccc([N+](=O)[O-])cc2)cc1,-2,0,3,-1,13*,-2,-1
SMILES,ADAM17 inh,KLK7 zymogen act,ADAM10 inh,PLCb3 inh,PLCg1 inh,PLCgamma1 ctr,PLCbeta3 conf
Cc1ccc(SCc2ccc(C(=O)Nc3cc([N+](=O)[O-])ccc3C)cc2)cc1,9,0,9,6,12*,-2,-1
CC(O)CNCCCOc1ccc(Cl)cc1C(C)(C)C (stereo unspecified),-3,-1,11,1,12*,-4,3
COc1ccc(-c2nc(CS(=O)(=O)CC(=O)NCc3ccccc3Br)c(C)o2)cc1,4,0,0,0,2,x,x
COc1ccc(-c2noc(CCC(=O)N3CCN(c4ccccc4Cl)CC3)n2)cc1,7,1,13,-2,0,x,x
CCOc1cc(/C=C2/C(=O)N(c3ccccc3)N=C2C)ccc1OC(=O)c1ccco1,3,0,-1,3,10*,-4,-3
O=S(=O)(NC1=NCCC1)c1cccc(NS(=O)(=O)c2ccc(F)c(Cl)c2)c1,-7,0,-11,-5,1,x,x
NC(=O)C1CNc2ccccc2O1 (stereo unspecified),1,-1,7,7,11*,-3,-3
OC(c1ccccc1)(c1nc(-c2ccc3ccccc3c2)cs1)C(F)(F)F (stereo unspecified),8,0,7,1,3,x,x
O=C(CCSc1ccccc1)N1CCN(C(=O)c2ccco2)CC1,4,-1,7,2,14*,-3,-4
Cc1nc(N)sc1C(=O)OCC(C)C,2,1,1,-4,2,x,x
O=C(CN(c1ccccc1Cl)S(=O)(=O)c1ccccc1)NC1CC2CCC1C2 (stereo unspecified),8,0,-9,14*,6,-3,-51
Cc1ccc(S(=O)(=O)Nc2ccc3nc(C)sc3c2)c(C)c1,-1,0,-7,-33,-12,x,x
CCOc1cc(CNCC2CCCN2CC)cc(Cl)c1OC (stereo unspecified),5,0,2,1,12*,-1,-1
CCCCOC(=O)c1ccc(N/C(=N\S(=O)(=O)c2ccccc2)c2ccccc2)cc1,1,1,18,1,3,x,x
COc1ccc2nc(NC(=O)Nc3ccccc3)sc2c1,-3,0,-2,1,3,x,x
O=C(O)CCNC(=O)c1ccc(Br)o1,6,1,10,6,12*,-6,-4
COc1ccc(Cn2c(=O)oc3ccccc32)cc1F,-1,0,6,1,6,x,x
CCOc1ccc(NC(=O)CN(C)C(=O)c2cc(C)oc2C)cc1OCC,-5,0,-5,-10,4,x,x
COc1ccc(NC(=O)Cn2c(C(C)C)nc(C)cc2=O)cc1Cl,-3,0,1,3,10*,-8,-4
O=C1c2ccccc2C(=O)c2c(O)c(O)cc(O)c21,0,0,1,-4,0,x,x
O=S(=O)(Nc1ccccc1)N1CCCCC1,3,0,7,13*,11*,-5,2
